Columns and labels:
Conditions in all cases: concentration: 1 μM,replicates: in singlicate; n = 1
FGFR1 = system: FGFR1
FGFR2 = system: FGFR2
FGFR3 = system: FGFR3
FGFR4 = system: FGFR4
FGR = system: FGR
FLT1 = system: FLT1
FLT3-autoinhibited = system: FLT3-autoinhibited
FLT3 = system: FLT3
FLT4 = system: FLT4
FRK = system: FRK
FYN = system: FYN
GAK = system: GAK
GCN2(Kin.Dom.2,S808G) = system: T1, GCN2(Kin.Dom.2,S808G)
T1 construct: gene EIF2AK4

GRK1 = system: GRK1
GRK2 = system: T2, GRK2
T2 construct: gene ADRBK1

GRK3 = system: T3, GRK3
T3 construct: gene ADRBK2

GRK4 = system: GRK4
GRK7 = system: GRK7
GSK3A = system: GSK3A
GSK3B = system: GSK3B
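Note: KINOMEscan kinase panel screen.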

Compound | %Inh (FGFR1) | %Inh (FGFR2) | %Inh (FGFR3) | %Inh (FGFR4) | %Inh (FGR) | %Inh (FLT1) | %Inh (FLT3-autoinhibited) | %Inh (FLT3) | %Inh (FLT4) | %Inh (FRK) | %Inh (FYN) | %Inh (GAK) | %Inh (GCN2(Kin.Dom.2,S808G)) | %Inh (GRK1) | %Inh (GRK2) | %Inh (GRK3) | %Inh (GRK4) | %Inh (GRK7) | %Inh (GSK3A) | %Inh (GSK3B)
CC(C)c1nc(-c2cccc(NS(=O)(=O)c3ccccc3)c2)c(-c2ccnc(Nc3ccc4c(c3)CN(C)CC4)n2)s1 [GSK1649598] | 68% | 6% | 35% | 0% | 97.4% | 98.2% | 40% | 90.3% | 99.6% | 98.2% | 98.7% | 87% | 100% | 0% | 0% | 0% | 0% | 0% | 61% | 24%
N#Cc1cccc(C(=O)NC2CCN(c3ccnc(Nc4ccc(F)cc4)n3)C2)c1 (stereo not shown) [GSK1379708] | 7% | 0% | 0% | 1% | 18% | 20% | 0% | 0% | 20% | 6% | 30% | 0% | 9% | 0% | 0% | 0% | 2% | 0% | 0% | 0%
CCNCC(Cc1ccccc1)NC(=O)c1cc(Br)c(-c2ccnc3[nH]ccc23)s1.Cl.Cl (stereo not shown) [GSK1383280] | 88% | 81% | 61% | 68% | 22% | 54% | 9% | 69% | 49% | 17% | 0% | 51% | 43% | 89% | 61% | 83% | 0% | 91.9% | 0% | 14%
Cn1ccc2ncnc(Oc3ccc(NC(=O)Nc4cccc(C(F)(F)F)c4)c(Cl)c3)c21 |  | 10% | 0% | 14% | 5% | 99.6% | 0% | 84% | 99.9% | 94.9% | 0% | 1% | 21% | 32% | 0% | 0% | 0% | 0% | 28% | 0%
FC(F)(F)c1cc(Br)cc(Nc2nccc(-c3cnn4ncccc34)n2)c1 [GW810578] | 4% | 0% | 0% | 77% | 16% | 30% | 70% | 95.7% | 6% | 0% | 0% | 20% | 12% | 7% | 14% | 8% | 0% | 10% | 90.4% | 89%
COC(=O)c1cccc(NC(=O)NC2CCN(c3ccnc(NCc4ccc(F)cc4)n3)CC2)c1 [GSK1379860] | 3% | 27% | 11% | 0% | 11% | 42% | 24% | 0% | 38% | 16% | 10% | 0% | 0% | 0% | 0% | 38% | 0% | 0% | 6% | 8%
CCOC(=O)N1CCC(n2cnc(-c3ccc(F)cc3)c2-c2ccnc(N)n2)CC1 [SB-219952] | 0% | 12% | 12% | 0% | 0% | 33% | 14% | 24% | 0% | 2% | 0% | 59% | 44% | 0% | 8% | 0% | 32% | 20% | 0% | 37%
COc1ccc(Nc2nccc(N3CCC(NC(=O)c4cccc(C#N)c4)C3)n2)cc1 (stereo not shown) [GSK1379730] | 13% | 19% | 4% | 6% | 0% | 24% | 0% | 18% | 22% | 0% | 0% | 0% | 2% | 0% | 3% | 8% | 0% | 0% | 0% | 13%
Cn1ccc2ncnc(Oc3ccc(NC(=O)Nc4cncc(C(F)(F)F)c4)c(Cl)c3)c21 |  | 0% | 0% | 0% | 0% | 94.5% | 0% | 95.7% | 99.7% | 72% | 0% | 0% | 0% | 4% | 0% | 0% | 11% | 0% | 0% | 0%

Source: article PMC5540273 (PLoS ONE, 2017)
